# How the values were obtained:
# Settings in all cases: concentration: 1 μM, replicates: in singlicate; n = 1
# BMX = test system: BMX
# BRAF = test system: BRAF
# BRK = test system: T1, BRK
# T1 construct: gene PTK6
# BRSK1 = test system: BRSK1
# BRSK2 = test system: BRSK2
# BTK = test system: BTK
# BUB1 = test system: BUB1
# CAMK1B = test system: CAMK1B
# CAMK1D = test system: CAMK1D
# CAMK1G = test system: CAMK1G
# CAMK1 = test system: CAMK1
# CAMK2A = test system: CAMK2A
# CAMK2B = test system: CAMK2B
# CAMK2D = test system: CAMK2D
# CAMK2G = test system: CAMK2G
# CAMK4 = test system: CAMK4
# CAMKK1 = test system: CAMKK1
# CAMKK2 = test system: CAMKK2
# CASK = test system: CASK
# CDC2L1 = test system: T2, CDC2L1
# T2 construct: gene CDK11B
# 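Note: KINOMEscan kinase panel screen.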
SMILES,%Inh (BMX) [%],%Inh (BRAF) [%],%Inh (BRK) [%],%Inh (BRSK1) [%],%Inh (BRSK2) [%],%Inh (BTK) [%],%Inh (BUB1) [%],%Inh (CAMK1B) [%],%Inh (CAMK1D) [%],%Inh (CAMK1G) [%],%Inh (CAMK1) [%],%Inh (CAMK2A) [%],%Inh (CAMK2B) [%],%Inh (CAMK2D) [%],%Inh (CAMK2G) [%],%Inh (CAMK4) [%],%Inh (CAMKK1) [%],%Inh (CAMKK2) [%],%Inh (CASK) [%],%Inh (CDC2L1) [%]
Cc1ccc(C)c(NC(=O)NC2CCN(c3ccnc(Nc4ccc(F)cc4)n3)C2)c1 (stereo not shown) [GSK1379720],0,0,21,0,0,0,49,0,6,11,2,0,0,19,4,0,0,0,9,0
COc1cc(Nc2nccc(-c3c(-c4cccc(NC(=O)c5c(F)cccc5F)c4)nn4ncccc34)n2)cc(OC)c1OC [GSK327238],91.4,96,97.6,0,40,94,54,0,13,3,58,0,0,10,19,0,24,18,14,16
Cc1ccc(C(=O)N2CC[C@@H](O)C2)cc1-n1c(C)cc(OCc2ccc(F)cc2F)c(Br)c1=O,0,58,20,0,0,0,0,0,17,0,0,0,0,0,0,0,0,0,0,0
Cc1occc1-c1ncc(OC[C@@H](N)Cc2c[nH]c3ccccc23)cc1-c1ccc2[nH]nc(C)c2c1.O=C(O)C(F)(F)F [GSK682037],22,0,7,0,0,0,23,29,82,27,25,20,27,47,52,0,19,16,11,0
Nc1ncc(-c2cccnc2)c2scc(-c3ccc4c(c3)CCN4C(=O)Cc3ccccc3)c12 [GSK683281],20,0,68,27,0,0,0,0,22,21,22,0,0,19,37,1,34,26,26,0
Cl.Cl.NCC(NC(=O)c1cc(-c2ccccc2)c(-c2ccnc3[nH]ccc23)s1)c1ccccc1 (stereo not shown) [GSK1321561],38,9,8,0,0,0,72,24,5,0,4,0,0,5,0,0,15,10,13,0
c1ccc(-c2cnc3nccnn23)cc1 [AH20685],0,33,22,0,0,6,0,0,0,0,0,0,0,0,0,0,1,0,4,0
COCCOCCOc1cc2ncc3c4ccc(C#N)cc4[nH]c3c2cc1OC,35,0,18,0,12,0,96.7,14,25,1,26,85,57,87,72,0,83,63,8,0
COc1cccc(-c2ccc3c(NC(=O)C4CC4)n[nH]c3n2)c1 [SB-710903],0,0,3,8,3,29,82,11,0,0,0,100,100,8,9,0,6,7,23,0
Cl.c1ccc(-c2ccc3c(Nc4ccc5[nH]ccc5c4)ccnc3c2)nc1 [GW440138],5,0,28,0,0,0,64,11,0,0,0,0,0,7,18,0,3,12,0,0
CN(C)S(=O)(=O)c1cc(-c2ccc3nccc(-c4cccc(S(N)(=O)=O)c4)c3c2)cnc1N [GSK1669921],21,30,11,12,0,0,0,0,25,7,40,1,0,3,8,0,48,47,4,0
O=C(NC1CCN(c2ccnc(Nc3ccc(F)cc3)n2)C1)c1cc2ccccc2s1 (stereo not shown) [GSK1379716],22,0,25,18,9,0,64,9,17,0,26,0,0,7,23,13,10,17,22,0
COC(=O)Nc1nc2cc(Oc3ccc(NC(=O)Nc4cc(C(F)(F)F)ccc4F)cn3)ccc2[nH]1.Cl.Cl [GW681170],5,73,0,0,0,0,3,28,12,44,17,0,0,42,57,0,49,59,0,0
Cc1cccc(Nc2nc(N[C@H]3CCNC3)ncc2C(N)=O)c1.Cl [GSK2197149],16,4,7,0,0,0,44,68,55,8,41,0,0,6,18,0,2,17,0,73
CCn1c(-c2nonc2N)nc2c(C#CC(C)(C)O)nc(OC[C@H](N)c3ccccc3)cc21 [GSK943949],2,42,0,0,50,0,13,0,10,0,0,0,0,0,0,0,0,0,25,0
C[C@@H](Oc1cc(-n2cnc3cc(-c4ccnc(NCCS(C)(=O)=O)c4)ccc32)sc1C(N)=O)c1ccccc1Cl [GSK907232],23,0,20,55,78,0,31,31,15,13,15,0,0,5,33,0,21,80,57,0
Nc1ncnc2c1nc(-c1ccccc1)n2-c1ccccc1 [SKF-97293],15,6,1,15,27,0,46,6,8,0,13,3,1,18,4,0,0,6,17,0

# From article PMC5540273 (PLoS ONE, 2017)
